Rows were chosen to be rich in hits. Some 6.5% of all compounds tested hit in one or more screens of this group.
HCMV antiviral: qHTS Assay for inhibitors of the human cytomegalovirus (HCMV). HFF cells, HCMV-luciferase reporter, 72 h; active compounds read low. activity change, negative = inhibition, % at 57.5 µM. 410,000 compounds, 4.5% hits; in the data active = activity change below about -60%; inconclusive = no clear call, values can overlap the other calls; inactive = above about -39%
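Cell-based, HFFs, 1000 cells/well, 16 h 37C; cpds in DMSO + HCMV-luc, MOI 1 PFU/cell; 72 h 37C; OneGlo luminescence after 5 min RT; norm. to buffer vs Salinomycin 10uM.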
Lassa entry inh: qHTS for Inhibitors of binding or entry into cells for Lassa Virus; Potency, µM (series often up to 37.9 µM), inactives show top-dose activity change, negative = inhibition, hits mostly inhibitors; AID 540256, 2011; 300,000 compounds, 1.2% hits; Lassa virus pseudotype entry inhibition, cell reporter; calls by dose curve; tested in HEK293 cells; also: potency is read from the fitted curve at half-maximal effect; nearly all actives have a fitted effect of over 50% in size
FMDV inh: High Throughput Screening for Foot and Mouth Disease Virus Antivirals. Potency, µM (titrated, usually from 57.9 µM), without a hit: at the highest dose activity change, negative = inhibition, most hits filed as inhibitors. FMDV antiviral cell-based qHTS. 410,000 compounds, 1.2% hits; calls by dose curve; tested in HEK293T cells; also: read-out not given here; potency is read from the fitted curve at half-maximal effect; nearly all actives have a fitted effect of over 45% in size
Marburg entry inh: qHTS for inhibitors of binding or entry into cells for Marburg Virus; Marburg virus pseudotyped entry inhibition, cell reporter; Potency, µM (top dose mostly 37.8 µM), without a hit: at the top dose activity change, negative = inhibition, most hits filed as inhibitors; 300,000 compounds, 1.8% hits; calls by dose curve; tested in HEK293 cells; also: potency is read from the fitted curve at half-maximal effect
Vaccinia mCherry: qHTS for Stage-Specific Inhibitors of Vaccinia Orthopoxvirus: mCherry Reporter Primary qHTS | Vaccinia virus mCherry reporter infection, fluorescence | Potency, µM (doses to about 36.5 µM), for inactives: top-dose activity change, negative = inhibition, actives largely listed as inhibitors | 310,000 compounds, 0.63% hits; calls by dose curve; tested in A549 cells; also: potency is read from the fitted curve at half-maximal effect; nearly all actives have a fitted effect of over 35% in size
VACV Venus inh: qHTS for Stage-Specific Inhibitors of Vaccinia Orthopoxvirus: Venus Reporter Primary qHTS; Vaccinia virus Venus reporter expression, fluorescence; Potency, µM (series often up to 36.5 µM), for inactives: at the highest dose activity change, negative = inhibition, usual class: inhibitors; 330,000 compounds, 0.46% hits; AID 720580, 2013; calls by dose curve; tested in A549 cells; also: potency is read from the fitted curve at half-maximal effect; nearly all actives have a fitted effect of over 30% in size
The depositor's hits bear a star; i = inactive; ? = inconclusive; nt = no result given; ! = a repeat was not active; [ ] = remark or other dose. % is scaled to controls: 0 for no effect and ±100 for the full control effect.

SMILES	HCMV antiviral	Lassa entry inh	FMDV inh	Marburg entry inh	Vaccinia mCherry	VACV Venus inh
CC(=O)NC(Cc1ccc(N(CCCl)CCCl)cc1)C(=O)NC(C(=O)O)C(C)C (configuration not stated)	4	-14%	-15%	6%[46.1 µM]	i	-8%
C[C@@H]1CN(Cc2ccc3c(c2)CN(Cc2cccc4cccnc24)CCO3)C[C@H](C)O1	nt	nt	2%	nt	-7%	-1%
O=S(=O)(c1ccccc1Br)N1CCN(c2nc(-c3ccccc3)nc3ccccc23)CC1	nt	nt	nt	nt	-13%	-7%
N#Cc1c(N)nc(Sc2ccc(Cl)cc2)c(C#N)c1-c1ccccc1Cl	-78*	?	28µM*	?	?	-29%
Cc1cccnc1N(C(=O)Nc1cccc(Cl)c1)C1=NCC(C)(C)S1	-62*	3%	2%	-8%	-10%	-9%
O=C(CSc1nc2c([nH]c3ccccc32)c(=O)n1-c1ccccc1)N1CCCC1	3	?	-11%	nt	-7%	-4%
COc1ccc(C(C)(C)C)cc1S(=O)(=O)n1ccnc1C	-70*	?	46%	-3%	-9%	5%
Cn1nc(-c2ccncc2)nc2c(=O)n(C)c(=O)nc1-2	nt	nt	nt	nt	0.89µM*	1µM*
Cc1noc(C)c1CSc1nc2[nH]ncc2c(=O)n1-c1ccccc1	22	4µM*	17%	?	?	?
Cc1ccc(-n2nc3c(N4CCC(C(=O)NCCc5ccccc5C)CC4)nnc(C)c3c2C)cc1	-19	-19%[46.1 µM]	?	nt	10µM*	13µM*
Cc1ccc(C(=O)N2CCN(c3ccc(F)cc3)CC2)cc1S(=O)(=O)N1CCCCC1	-84*	?	?	?	?	-16%
CC(C)(C)c1cc[n+](C2=C([O-])c3ccccc3C(=O)/C2=N\S(=O)(=O)c2ccccc2)cc1	-4	-4%	?	9%[14.2 µM]	-17%	-21%
Cc1nn(C)c(Oc2ccccc2)c1CCNC(=O)C(C)(C)C	-83*	nt	-14%	nt	nt	nt
CCOc1ccc2nc(NC(=O)c3ccc(S(=O)(=O)N4CCOCC4)cc3)sc2c1	-32	3%	28µM*	9%	9%	-9%
CCN(CC)c1ccc(/C=N/NC(=S)NCc2ccco2)cc1	?	2.1µM*	?	?	?	-22%
COc1ccc(NC(=O)CC2C(=O)N(c3cccc(OC)c3)C(=O)N2CCC(C)C)cc1 (configuration not stated)	-9	-24%	10%	-15%	nt	nt
O=C(N/N=C/c1sc(N2CCOCC2)nc1-c1ccccc1)c1cccc(S(=O)(=O)N2CCOCC2)c1	-100*	nt	-20%	nt	nt	nt
COc1ccccc1CNC(=O)C(CC(C)C)N1Cc2ccccc2C1=O (configuration not stated)	-32	-4%[46.1 µM]	-2%	nt	-13%	-12%
COc1cc(C2c3cc4c(cc3OC(NCCc3ccccc3)C2C)OCO4)cc(OC)c1OC (configuration not stated)	-82*	?	-13%	?	?	?
CCN1CCN(C(c2nnnn2Cc2ccc3c(c2)OCO3)C(C)C)CC1 (configuration not stated)	57	4%	-7%	-3%	nt	nt
Cc1ccc(NC(=O)c2ccc(CNS(=O)(=O)c3ccc4c(c3)C(C)(C)C(=O)N4C)cc2)cc1F	-32	-13%[46.1 µM]	25µM*	nt	?	-23%
C[C@H]1[C@@H](NS(=O)(=O)c2ccccc2)CC[C@@]23CCCN2C(=O)CCC[C@@H]13	-16	nt	nt	nt	nt	nt
CC(=O)c1ccc(N2CCN(C(=O)c3ccc(-c4ccccc4)cc3)CC2)cc1	-66*	?	-8%	-22%[46.1 µM]	i	-9%
COc1ccc(-n2cc(CN[C@H]3CCCCNC3=O)c(-c3cccc(F)c3)n2)cc1	-27	nt	-10%	nt	nt	nt
CC(CC(=O)Nc1cccc(S(=O)(=O)N2CCCCC2)c1)c1ccccc1 (configuration not stated)	24	nt	-11%	nt	nt	nt
Nc1[nH]n2c(=O)cc(-c3ccccc3)nc2c1N=Nc1ccccc1	-79*	?	-22%	?	nt	-15%
CCOC(=O)N1CCN(C(=O)COC(=O)c2cc(Cl)cc(Cl)c2)CC1	20	3%	-7%	-11%	-5%	-1%
FC(F)(F)c1ccc(NCCc2ccccc2)nc1	-34	-13%[46.1 µM]	1%	?	i	-15%

High-throughput results from PubChem.
